# Experimental data from PubChem BioAssay AID1159580 (chemical genetic matrix, 2015).
# In all, about 5,500 compounds went through this assay and about 2,000 (36%) were called active. Not shown: some 18% with an inconclusive outcome. This is one part of the list. Unmarked numbers belong to inactive results. Rule as the data show it: active = normalized growth mostly below about 0.91 (no sharp cut-off); inconclusive = no clear call, values can overlap the other calls; inactive = mostly above about 0.92.
# Assay: chemical genetic growth profiling, strain panel (AID 1159580);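 also: tested at 20 µM; growth read once vehicle control cultures reached saturation at 30 °C; 1 = growth at the plate median or of vehicle wells; lower values mean less growth of the strain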
# Details: S. cerevisiae deletion strains, growth OD
smiles,measurement,setting,value
O=C(/C=C(\O)c1ccccc1)c1ccccc1O,normalized growth,"locus YAL021C, strain ccr4, stronger effect = lower value",0.843 (active)
same,normalized growth,"locus YAL026C, strain drs2, stronger effect = lower value",0.775 (active)
same,normalized growth,"locus YAL030W, strain snc1, stronger effect = lower value",0.827 (active)
same,normalized growth,"locus YBL061C, strain skt5, stronger effect = lower value",0.776 (active)
same,normalized growth,"locus YBR009C, strain hhf1, stronger effect = lower value",0.667 (active)
same,normalized growth,"locus YBR021W, strain FUR4, stronger effect = lower value",0.939
same,normalized growth,"locus YBR023C, strain chs3, stronger effect = lower value",0.778 (active)
same,normalized growth,"locus YBR171W, strain sec66, stronger effect = lower value",0.807 (active)
same,normalized growth,"locus YBR229C, strain ROT2, stronger effect = lower value",0.778 (active)
same,normalized growth,"locus YBR231C, strain swc5, stronger effect = lower value",0.65 (active)
same,normalized growth,"locus YBR279W, strain paf1, stronger effect = lower value",0.865 (active)
same,normalized growth,"locus YCL011C, strain gbp2, stronger effect = lower value",0.681 (active)
same,normalized growth,"locus YCL016C, strain dcc1, stronger effect = lower value",0.836 (active)
same,normalized growth,"locus YCL029C, strain bik1, stronger effect = lower value",0.593 (active)
same,normalized growth,"locus YCL061C, strain MRC1, stronger effect = lower value",0.812 (active)
same,normalized growth,"locus YCL069W, strain vba3, stronger effect = lower value",0.843 (active)
same,normalized growth,"locus YCR088W, strain abp1, stronger effect = lower value",0.877 (active)
same,normalized growth,"locus YDL005C, strain med2, stronger effect = lower value",0.941
same,normalized growth,"locus YDL035C, strain GPR1, stronger effect = lower value",0.791 (active)
same,normalized growth,"locus YDL040C, strain nat1, stronger effect = lower value",0.918 (active)
same,normalized growth,"locus YDL074C, strain BRE1, stronger effect = lower value",0.28 (active)
same,normalized growth,"locus YDL101C, strain DUN1, stronger effect = lower value",0.595 (active)
same,normalized growth,"locus YDL134C, strain PPH21, stronger effect = lower value",0.827 (active)
same,normalized growth,"locus YDL185W, strain tfp1, stronger effect = lower value",0.817 (active)
same,normalized growth,"locus YDL192W, strain arf1, stronger effect = lower value",0.776 (active)
same,normalized growth,"locus YDR001C, strain nth1, stronger effect = lower value",0.903 (active)
same,normalized growth,"locus YDR069C, strain doa4, stronger effect = lower value",0.701 (active)
same,normalized growth,"locus YDR101C, strain arx1, stronger effect = lower value",0.665 (active)
same,normalized growth,"locus YDR137W, strain rgp1, stronger effect = lower value",0.402 (active)
same,normalized growth,"locus YDR159W, strain sac3, stronger effect = lower value",0.682 (active)
same,normalized growth,"locus YDR162C, strain NBP2, stronger effect = lower value",0.794 (active)
same,normalized growth,"locus YDR195W, strain ref2",1.06
same,normalized growth,"locus YDR297W, strain sur2, stronger effect = lower value",0.856 (active)
same,normalized growth,"locus YDR318W, strain mcm21, stronger effect = lower value",0.844 (active)
same,normalized growth,"locus YDR334W, strain swr1, stronger effect = lower value",0.687 (active)
same,normalized growth,"locus YDR335W, strain msn5, stronger effect = lower value",0.857 (active)
same,normalized growth,"locus YDR388W, stronger effect = lower value",0.736 (active)
same,normalized growth,"locus YDR392W, strain spt3, stronger effect = lower value",0.71 (active)
same,normalized growth,"locus YDR502C, strain sam2, stronger effect = lower value",0.845 (active)
same,normalized growth,"locus YEL003W, strain gim4, stronger effect = lower value",0.709 (active)
same,normalized growth,"locus YEL037C, strain rad23, stronger effect = lower value",0.868 (active)
same,normalized growth,"locus YEL061C, strain CIN8 (second series), stronger effect = lower value",0.903 (active)
same,normalized growth,"locus YEL061C, strain CIN8, stronger effect = lower value",0.826 (active)
same,normalized growth,"locus YER015W, strain faa2, stronger effect = lower value",0.685 (active)
same,normalized growth,"locus YER016W, strain bim1, stronger effect = lower value",0.88 (active)
same,normalized growth,"locus YER110C, stronger effect = lower value",0.787 (active)
same,normalized growth,"locus YER111C, strain swi4, stronger effect = lower value",0.871 (active)
same,normalized growth,"locus YER155C, strain BEM2 (second series), stronger effect = lower value",0.755 (active)
same,normalized growth,"locus YER155C, strain BEM2, stronger effect = lower value",0.413 (active)
same,normalized growth,"locus YER167W, strain BCK2, stronger effect = lower value",0.554 (active)
same,normalized growth,"locus YFR010W, strain ubp6, stronger effect = lower value",0.766 (active)
same,normalized growth,"locus YGL078C, strain dbp3, stronger effect = lower value",0.986
same,normalized growth,"locus YGL086W, strain mad1, stronger effect = lower value",0.794 (active)
same,normalized growth,"locus YGL167C, strain pmr1, stronger effect = lower value",0.895 (active)
same,normalized growth,"locus YGL173C, strain kem1, stronger effect = lower value",0.779 (active)
same,normalized growth,"locus YGL227W, strain vid30, stronger effect = lower value",0.906 (active)
same,normalized growth,"locus YGL240W, strain doc1, stronger effect = lower value",0.758 (active)
same,normalized growth,"locus YGL248W, strain PDE1, stronger effect = lower value",0.491 (active)
same,normalized growth,"locus YGL253W, strain hxk2, stronger effect = lower value",0.543 (active)
same,normalized growth,"locus YGR078C, strain PAC10, stronger effect = lower value",0.914
same,normalized growth,"locus YGR135W, strain pre9, stronger effect = lower value",0.836 (active)
same,normalized growth,"locus YGR252W, strain gcn5, stronger effect = lower value",0.872
same,normalized growth,"locus YHR013C, strain ard1, stronger effect = lower value",0.865
same,normalized growth,"locus YHR027C, strain rpn1, stronger effect = lower value",0.637 (active)
same,normalized growth,"locus YHR030C, strain SLT2, stronger effect = lower value",0.854 (active)
same,normalized growth,"locus YHR079C, strain IRE1 (second series), stronger effect = lower value",0.554 (active)
same,normalized growth,"locus YHR094C, strain hxt1, stronger effect = lower value",0.935
same,normalized growth,"locus YHR129C, strain ARP1, stronger effect = lower value",0.527 (active)
same,normalized growth,"locus YHR142W, strain chs7, stronger effect = lower value",0.648 (active)
same,normalized growth,"locus YHR200W, strain rpn10, stronger effect = lower value",0.863 (active)
same,normalized growth,"locus YIL066C, strain RNR3, stronger effect = lower value",0.696 (active)
same,normalized growth,"locus YIL073C, strain SPO22, stronger effect = lower value",0.301 (active)
same,normalized growth,"locus YIL125W, strain kgd1, stronger effect = lower value",0.98
same,normalized growth,"locus YIR030C, strain dcg1, stronger effect = lower value",0.592 (active)
same,normalized growth,"locus YJL092W, strain hpr5, stronger effect = lower value",0.87 (active)
same,normalized growth,"locus YJL095W, strain BCK1 (second series), stronger effect = lower value",0.741 (active)
same,normalized growth,"locus YJL095W, strain BCK1, stronger effect = lower value",0.254 (active)
same,normalized growth,"locus YJL115W, strain asf1, stronger effect = lower value",0.94
same,normalized growth,"locus YJL129C, strain trk1, stronger effect = lower value",0.741 (active)
same,normalized growth,"locus YJL134W, strain LCB3, stronger effect = lower value",0.908 (active)
same,normalized growth,"locus YJL154C, strain vps35, stronger effect = lower value",0.918 (active)
same,normalized growth,"locus YJL164C, strain tpk1, stronger effect = lower value",0.695 (active)
same,normalized growth,"locus YJL166W, strain qcr8, stronger effect = lower value",0.546 (active)
same,normalized growth,"locus YJL168C, strain set2, stronger effect = lower value",0.958
